Results as given in PubChem BioAssay (Tox21).
Values joined by “and” are separate entries in the source; they are usually repeats but may differ in a detail not shown here. Equal values may be shown once. Records with an inconclusive call do not appear. The source holds several records for some structures; these can differ, active in one and inactive in another. Active and inactive are the calls of the source. Unless noted, the call rests on the fitted dose curve; in most records, active means well fitted curve in the direction sought with a large enough effect in the repeat runs; inconclusive means weak or mixed curves; inactive means no such curve, though single readings can be large; an effect the other way counts as inactive or inconclusive.

Tests used:
[1] = biological target: Peroxisome proliferator-activated receptor delta (Homo sapiens) (UniProt Q03181); assay: qHTS assay to identify small molecule agonists of the peroxisome proliferator-activated receptor delta (PPARd) signaling pathway (AID 743212; calls by dose curve)
Outline: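 HEK293H PPARd-bla cells; 5 h preincubation 37 C/5% CO2; compound (DMSO) 37 C; LiveBLAzer B/G FRET substrate 2 h RT; fluorescence intensity.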

[2] = qHTS assay to identify small molecule antagonists of the peroxisome proliferator-activated receptor delta (PPARd) signaling pathway - cell viability counter screen (AID 743213); further: nearly all actives have a fitted effect of over 50% in size; further: potency means the concentration at half of the fitted maximal effect
Outline: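 Luminescence from CellTiter-Glo, added after the bla read and incubated 30 min at room temperature, gives viability of HEK293H PPARd-bla cells exposed to compounds for 17 h at 37 C with 300 nM L165041.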

[3] = biological target: Peroxisome proliferator-activated receptor delta (Homo sapiens) (UniProt Q03181); assay: qHTS assay to identify small molecule antagonists of the peroxisome proliferator-activated receptor delta (PPARd) signaling pathway (AID 743215; active means well fitted inhibition curve with a large enough effect in the signal ratio in the repeat runs, not every such curve was filed as active; the % refers to the signal ratio;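 further: cells stimulated with agonist L165041 at 300 nM final during compound exposure; series mostly up to about 62 µM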)
Outline: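 PPARd UAS-bla HEK293H cells were pre-incubated 5 h at 37 C, then given test compounds in DMSO plus agonist L165041 (300 nM final). After 17 h at 37 C, beta-lactamase FRET substrate was added; fluorescence read after 2 h at room temperature.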

[4] = biological target: Bile acid receptor (Homo sapiens) (UniProt Q96RI1); assay: qHTS assay to identify small molecule antagonists of the farnesoid-X-receptor (FXR) signaling pathway (AID 743217; active means well fitted inhibition curve with a large enough effect in the signal ratio in the repeat runs, not every such curve was filed as active; the % refers to the signal ratio; further: potency means the concentration at half of the fitted maximal effect)
Outline: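 FXR-UAS-bla HEK 293T cells pre-incubated 5 h at 37 °C, then exposed to compounds with chenodeoxycholic acid (50 uM final) for 16 h at 37 °C. Beta-lactamase reporter read by LiveBLAzer B/G FRET substrate fluorescence after 2 h at room temperature.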

[5] = qHTS assay to identify small molecule agonists of the farnesoid-X-receptor (FXR) signaling pathway - cell viability counter screen (AID 743218); further: nearly all actives have a fitted effect of over 45% in size
Outline: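 FXR-UAS-bla HEK 293T cells, plated 5 h at 37 C, were exposed to compounds for 16 h at 37 C. CellTiter-Glo was then added to the same wells as the bla readout; luminescence read after 30 min at room temperature.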

[6] = qHTS assay to identify small molecule antagonists of the farnesoid-X-receptor (FXR) signaling pathway - cell viability counter screen (AID 743221; active means well fitted cell-killing curve with a large enough effect in the repeat runs, not every such curve was filed as active; further: nearly all actives have a fitted effect of over 50% in size)
Outline: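 FXR-UAS-bla HEK 293T cells were treated with test compounds plus chenodeoxycholic acid (50 uM final) for 16 h at 37 C. Cell viability in the same wells was then read as CellTiter-Glo luminescence after 30 min at room temperature.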

[7] = biological target: Vitamin D3 receptor (Homo sapiens) (UniProt P11473); assay: qHTS assay to identify small molecule agonists of the vitamin D receptor (VDR) signaling pathway (AID 743222; calls by dose curve)
Outline: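 VDR-bla cells were plated 4 h at 37C/5% CO2, then exposed to compounds in DMSO for 16 h. After LiveBLAzer B/G FRET substrate addition and 2 h at room temperature, beta-lactamase reporter fluorescence was read.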

[8] = biological target: Vitamin D3 receptor (Homo sapiens) (UniProt P11473); assay: qHTS assay to identify small molecule antagonists of the vitamin D receptor (VDR) signaling pathway (AID 743223; active means well fitted inhibition curve with a large enough effect in the signal ratio in the repeat runs, not every such curve was filed as active; the % refers to the signal ratio)
Outline: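 VDR-bla cells were plated, incubated 4 h at 37C, then given compound and 1alpha,25-dihydroxyvitamin D3 (3 nM final). After 16 h at 37C, LiveBLAzer B/G FRET substrate was added for 2 h at room temperature and fluorescence read.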

[9] = qHTS assay to identify small molecule agonists of the peroxisome proliferator-activated receptor delta (PPARd) signaling pathway - cell viability counter screen (AID 743211); further: nearly all actives have a fitted effect of over 55% in size; further: potency means the concentration at half of the fitted maximal effect
Outline: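 PPARd-bla HEK293H cells (UAS-beta-lactamase reporter) were treated with compounds for 17 h at 37 C. Viability was then read in the same wells by CellTiter-Glo luminescence after 30 min at room temperature.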

Measured: Potency

Vitamin D3 receptor (Homo sapiens), sequence (P11473 whole entry, looked up): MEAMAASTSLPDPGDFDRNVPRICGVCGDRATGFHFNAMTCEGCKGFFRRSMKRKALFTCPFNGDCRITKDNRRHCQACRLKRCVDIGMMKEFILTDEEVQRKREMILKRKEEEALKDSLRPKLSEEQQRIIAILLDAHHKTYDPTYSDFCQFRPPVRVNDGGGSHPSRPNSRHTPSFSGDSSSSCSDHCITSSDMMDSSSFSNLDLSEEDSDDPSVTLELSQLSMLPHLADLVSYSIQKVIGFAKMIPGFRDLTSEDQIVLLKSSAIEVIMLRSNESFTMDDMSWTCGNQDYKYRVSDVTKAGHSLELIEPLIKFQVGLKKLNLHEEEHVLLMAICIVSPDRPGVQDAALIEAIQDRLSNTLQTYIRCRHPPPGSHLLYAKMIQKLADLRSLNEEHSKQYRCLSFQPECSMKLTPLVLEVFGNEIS
Peroxisome proliferator-activated receptor delta (Homo sapiens), sequence (Q03181 whole entry, looked up): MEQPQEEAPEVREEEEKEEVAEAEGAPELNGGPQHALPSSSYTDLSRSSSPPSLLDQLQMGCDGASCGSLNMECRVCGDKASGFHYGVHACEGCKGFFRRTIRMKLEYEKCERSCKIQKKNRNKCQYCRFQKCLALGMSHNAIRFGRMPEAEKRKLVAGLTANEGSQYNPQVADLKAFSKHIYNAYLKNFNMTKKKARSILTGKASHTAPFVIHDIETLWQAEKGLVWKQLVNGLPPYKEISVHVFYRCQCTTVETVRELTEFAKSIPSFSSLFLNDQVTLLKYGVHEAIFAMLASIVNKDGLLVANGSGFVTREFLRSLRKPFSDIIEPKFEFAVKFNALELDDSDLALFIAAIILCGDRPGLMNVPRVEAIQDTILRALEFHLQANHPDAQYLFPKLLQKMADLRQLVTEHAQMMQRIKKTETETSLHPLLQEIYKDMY
Bile acid receptor (Homo sapiens), sequence (Q96RI1 whole entry, looked up): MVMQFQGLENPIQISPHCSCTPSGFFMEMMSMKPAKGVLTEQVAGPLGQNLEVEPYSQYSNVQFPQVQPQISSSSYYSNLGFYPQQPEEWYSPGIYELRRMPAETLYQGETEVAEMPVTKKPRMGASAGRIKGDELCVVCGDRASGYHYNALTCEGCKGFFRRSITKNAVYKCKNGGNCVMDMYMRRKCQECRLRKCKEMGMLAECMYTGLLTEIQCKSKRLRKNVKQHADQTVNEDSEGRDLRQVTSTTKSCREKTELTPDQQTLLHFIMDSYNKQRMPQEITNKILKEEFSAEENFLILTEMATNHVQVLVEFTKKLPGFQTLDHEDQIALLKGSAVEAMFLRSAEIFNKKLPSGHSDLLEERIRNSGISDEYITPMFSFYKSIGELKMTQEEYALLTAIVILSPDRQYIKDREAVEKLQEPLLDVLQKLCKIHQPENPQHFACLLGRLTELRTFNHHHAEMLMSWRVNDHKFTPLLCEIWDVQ

c1ccc2cc3ccccc3cc2c1
inactive: [1] | [2] | [3] | [4] | [5] | [6] | [7] | [8]

C=CN1CCCC1=O
inactive: [9] | [1] | [2] | [3] | [6]

COC(=O)c1ccc(C)cc1
inactive: [1] | [2] | [3] | [4] | [5] | [6] | [7] | [8]

NCCS(=O)(=O)O
inactive: [9] | [2] | [5] | [6] | [7] | [8]

CC1(C)NC(=O)N(c2ccc([N+](=O)[O-])c(C(F)(F)F)c2)C1=O
inactive: [9] | [2] | [4] | [6] | [7] | [8]

CC[C@]12CCCN3CCc4c(n(c5ccccc45)[C@@](O)(C(=O)OC)C1)[C@@H]32
inactive: [9] | [2] | [5] | [6] | [7] | [8]

c1ccc2c(c1)ccc1ncccc12
inactive: [9] | [2] | [3] | [5] | [6]

O=S1(=O)CCCO1
inactive: [9] | [1] | [2] | [5] | [6] | [7] | [8]

CC(=O)Oc1c(C)c(C)c2c(c1C)CC[C@@](C)(CCC[C@H](C)CCC[C@H](C)CCCC(C)C)O2
inactive: [9] | [1] | [2] | [6] | [7] | [8]

CCCCCCCCCCC(CO)CCCCCCCC (stereo not drawn)
inactive: [9] | [1] | [2] | [3] | [6] | [7] | [8]

[Na+]
inactive: [9] | [1] | [2] | [3] | [6]

CCCCCCOCCOCCO
inactive: [9] | [2] | [4] | [5] | [6]

OC[C@H]1O[C@@H]2O[C@H]3[C@H](O)[C@@H](O)[C@@H](O[C@H]4[C@H](O)[C@@H](O)[C@@H](O[C@H]5[C@H](O)[C@@H](O)[C@@H](O[C@H]6[C@H](O)[C@@H](O)[C@@H](O[C@H]7[C@H](O)[C@@H](O)[C@@H](O[C@H]1[C@H](O)[C@H]2O)O[C@@H]7CO)O[C@@H]6CO)O[C@@H]5CO)O[C@@H]4CO)O[C@@H]3CO
inactive: [9] | [2] | [5] | [6] | [7] | [8]

NC[C@H](O)c1ccc(O)c(O)c1
inactive: [9] | [2] | [5] | [6]

CC(=O)Oc1ccc(C(c2ccc(OC(C)=O)cc2)c2ccccn2)cc1
inactive: [9] | [1] | [2] | [3] | [8]

OC[C@@H](O)[C@@H](O[C@@H]1O[C@H](CO)[C@H](O)[C@H](O)[C@H]1O)[C@H](O)[C@@H](O)CO
inactive: [9] | [2] | [6] | [7] | [8]

NCCN
inactive: [9] | [1] | [3] | [6]

Nc1ccc2c(O)cc(S(=O)(=O)O)cc2c1
inactive: [9] | [1] | [2] | [3] | [6]

Cc1ccc(/C(=C\CN2CCCC2)c2ccccn2)cc1
inactive: [9] | [1] | [3] | [5] | [6] | [7] | [8]

CCCOCCO
inactive: [9] | [2] | [4] | [5] | [6] | [7] | [8]

CC/C=C\C/C=C\C/C=C\CCCCCCCC(=O)O
inactive and 34.7 µM (active): [2]
inactive: [9] | [1] | [4] | [6] | [7] | [8]

C=CCNCC=C
inactive: [9] | [2] | [4] | [5] | [6] | [7] | [8]

CC(=O)O[C@]1(C(C)=O)CC[C@H]2[C@@H]3C=C(Cl)C4=CC(=O)CC[C@]4(C)[C@H]3CC[C@@]21C
48.9 µM (active) and inactive: [9]
inactive: [2] | [3] | [6]

O=C(O)CCCC(=O)O
inactive: [9] | [1] | [2] | [3] | [6]

CC/C(=C(/CC)c1ccc(O)cc1)c1ccc(O)cc1
active: [9] 61.6 µM | [2] 34.4 µM | [4] 16.8 µM
inactive: [6] | [7] | [8]

Cc1ccc(C)c(O)c1
inactive: [1] | [2] | [3] | [4] | [5] | [6] | [7] | [8]

CC(C)=CCO
inactive: [9] | [1] | [2] | [6] | [7] | [8]

Clc1ccc(Sc2cc(Cl)c(Cl)cc2Cl)cc1
inactive: [9] | [2] | [5] | [6] | [7] | [8]

Nc1ccc(O)c(N)c1
inactive: [2] | [5] | [6] | [7] | [8]

C[C@]12C=CC(=O)C=C1CC[C@H]1[C@@H]3C[C@@H](O)[C@](O)(C(=O)CO)[C@@]3(C)C[C@H](O)[C@@]12F
inactive: [1] | [2] | [3] | [5] | [6] | [7] | [8]

COCCOCCOCCO
inactive: [1] | [2] | [6] | [7] | [8]
